Columns and labels:
Conditions in all cases: concentration: 1 μM,replicates: in singlicate; n = 1
[1] = tested on: FYN
[2] = tested on: GAK
[3] = tested on: T1, GCN2(Kin.Dom.2,S808G)
T1 construct: gene EIF2AK4

[4] = tested on: GRK1
[5] = tested on: T2, GRK2
T2 construct: gene ADRBK1

[6] = tested on: T3, GRK3
T3 construct: gene ADRBK2

[7] = tested on: GRK4
[8] = tested on: GRK7
[9] = tested on: GSK3A
[10] = tested on: GSK3B
[11] = tested on: T4, HASPIN
T4 construct: gene GSG2

[12] = tested on: HCK
[13] = tested on: HIPK1
[14] = tested on: HIPK2
[15] = tested on: HIPK3
[16] = tested on: HIPK4
[17] = tested on: HPK1
[18] = tested on: HUNK
[19] = tested on: ICK
[20] = tested on: IGF1R
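Further: KINOMEscan kinase panel screen.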

Row | SMILES | %Inh [1] [%] | %Inh [2] [%] | %Inh [3] [%] | %Inh [4] [%] | %Inh [5] [%] | %Inh [6] [%] | %Inh [7] [%] | %Inh [8] [%] | %Inh [9] [%] | %Inh [10] [%] | %Inh [11] [%] | %Inh [12] [%] | %Inh [13] [%] | %Inh [14] [%] | %Inh [15] [%] | %Inh [16] [%] | %Inh [17] [%] | %Inh [18] [%] | %Inh [19] [%] | %Inh [20] [%]
1 | CN(c1ccccc1CNc1nc(Nc2ccc3c(c2)CC(=O)N3)ncc1C(F)(F)F)S(C)(=O)=O | 0 | 45 | 0 | 12 | 0 | 0 | 7 | 47 | 64 | 0 | 0 | 3 | 83 | 80 | 64 | 89 | 76 | 0 | 0 | 88
2 | Cc1ccn2nc(-c3ccc(F)cc3)c(-c3ccncc3)c2c1.Cl [GW457859] | 0 | 0 | 0 | 0 | 0 | 40 | 0 | 59 | 9 | 0 | 32 | 10 | 0 | 0 | 0 | 0 | 12 | 52 | 0 | 0
3 | CC(C)c1nc(-c2cccc(NS(=O)(=O)c3ccccc3)c2)c(-c2ccnc(Nc3ccc4c(c3)CN(C)CC4)n2)s1 [GSK1649598] | 98.7 | 87 | 100 | 0 | 0 | 0 | 0 | 0 | 61 | 24 | 0 | 99.7 | 75 | 58 | 69 | 93.6 | 88 | 3 | 36 | 0
4 | Cn1ccc2ncnc(Oc3ccc(NC(=O)Nc4cncc(C(F)(F)F)c4)c(Cl)c3)c21 | 0 | 0 | 0 | 4 | 0 | 0 | 11 | 0 | 0 | 0 | 0 | 14 | 10 | 0 | 0 | 0 | 0 | 0 | 0 | 0
5 | COC(=O)Nc1nc2cc(Oc3ccc(NC(=O)Nc4cc(C(F)(F)F)ccc4Cl)cc3)ccc2[nH]1.Cl [GW697465] | 9 | 0 | 8 | 0 | 0 | 65 | 0 | 0 | 12 | 0 | 13 | 0 | 0 | 0 | 3 | 86 | 63 | 17 | 0 | 0
6 | CS(=O)c1ccc(-c2coc3ccc(-c4n[nH]c(=O)o4)cc23)cc1 (stereo not shown) | 0 | 0 | 21 | 6 | 0 | 30 | 19 | 15 | 93.3 | 15 | 50 | 0 | 99.6 | 100 | 99.6 | 93.6 | 1 | 11 | 29 | 13
7 | O=C(Nc1ccccc1)c1cccc(Oc2ccc3nccn3n2)c1 | 1 | 8 | 0 | 0 | 0 | 26 | 0 | 0 | 0 | 0 | 15 | 15 | 0 | 0 | 0 | 32 | 0 | 0 | 63 | 0
8 | COc1cc2ncn(-c3cc(OCC4CCCCC4)c(C(N)=O)s3)c2cc1OC [GSK204559] | 29 | 79 | 6 | 23 | 7 | 40 | 27 | 98 | 0 | 0 | 0 | 0 | 9 | 0 | 0 | 68 | 39 | 0 | 0 | 5
9 | O=C(Nc1ccc(Oc2ccc3nc(NC(=O)C4CC4)cn3n2)c(F)c1)c1cccn(-c2ccccc2)c1=O | 15 | 0 | 20 | 0 | 0 | 0 | 21 | 0 | 25 | 0 | 0 | 71 | 40 | 0 | 0 | 20 | 11 | 6 | 0 | 0
10 | Cc1nnc(-c2ccc3occ(-c4ccc(S(C)=O)cc4)c3n2)o1 (stereo not shown) | 0 | 5 | 0 | 0 | 0 | 0 | 33 | 0 | 40 | 0 | 6 | 0 | 46 | 0 | 0 | 0 | 0 | 0 | 0 | 10
11 | C[C@@H]1CCN(C(=O)N2CCCC2)C[C@@H]1N(C)c1ncnc2[nH]ccc12 | 59 | 0 | 1 | 17 | 25 | 36 | 17 | 8 | 2 | 26 | 30 | 0 | 25 | 0 | 22 | 2 | 0 | 0 | 13 | 0

Source: paper PMC5540273 (PLoS ONE, 2017)
